Experiment [1] can be described thus: Caspase-3/7 induction in HepG2 cells by small molecules, qHTS assay (AID 1346978). Further: nearly all actives have a fitted effect of over 15% in size. Put shortly: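 Caspase-3/7 induction was measured by Caspase-Glo 3/7 luminescence (30 min, room temperature) after a 17 hr compound exposure of wild-type HepG2 cells seeded at 2,000 per well and pre-incubated 5 hr.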
(In general: Quantitative high-throughput screening tests each substance at several concentrations.)

Experiment [2] in a line: Caspase-3/7 induction in CHO-K1 cells by small molecules, qHTS cell viability counter screen (AID 1346979). Further: nearly all actives have a fitted effect of over 35% in size. Further: potency means the concentration at half of the fitted maximal effect. Put shortly:
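To flag cytotoxic compounds, treated CHO-K1 wild-type cells were given CellTiter-Fluor at 16hr and read fluorescently after 1hr at 37C; the caspase-3/7 luminescence was measured in these same wells.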

Experiment [3] in a line: Caspase-3/7 induction in CHO-K1 cells by small molecules, qHTS assay (AID 1346980). Further: nearly all actives have a fitted effect of over 15% in size. Put shortly:
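Luminescent Caspase-Glo 3/7 read (30min, room temperature) quantified apoptosis induction. Cells were wild-type CHO-K1, treated with compound for 17hr at 37 C and 5% CO2.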

The nature of experiment [4]: Caspase-3/7 induction in HepG2 cells by small molecules, qHTS cell viability counter screen (AID 1346981). Further: nearly all actives have a fitted effect of over 30% in size. Further: potency means the concentration at half of the fitted maximal effect. Put shortly:
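Fluorescence read-out of live-cell protease activity (CellTiter-Fluor) after 1 hr with reagent. This was measured in the same wells as the caspase-3/7 luminescence, on HepG2 cells exposed to DMSO-dissolved compounds for 16 hr at 37 C.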

Experiment [5] addresses Nuclear receptor subfamily 1 group I member 2 (Rattus norvegicus) (UniProt Q9R1A7). Put plainly: Rat pregnane X receptor (rPXR) activation by small molecules, qHTS assay (AID 1346983). Further: nearly all actives have a fitted effect of over 20% in size. The following applies: rPXR luciferase reporter cells, One-Glo luminescence, 24 h; max activation: stronger effect = higher value. Put shortly:
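Luminescent readout (One-Glo luciferase, 30 min room temperature) followed 24 hr compound treatment at 37 C of rPXR cells plated 2,000 per well and preincubated 5hr; qHTS format with compounds delivered in DMSO.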

Experiment [6] deals with Nuclear receptor subfamily 1 group I member 2 (Homo sapiens) (UniProt O75469). Put plainly: Human pregnane X receptor (PXR) small molecule agonists, qHTS assay (AID 1346982). Further: nearly all actives have a fitted effect of over 35% in size. Further: potency means the concentration at half of the fitted maximal effect. Put shortly: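 HepG2 PXR-Luc reporter line, 5% charcoal-stripped FBS; 5 hr pre-incubation, compound (DMSO) 24 hr at 37 C/5% CO2; ONE-Glo 30 min RT; luminescence read-out.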
The target in experiment [7] is Acetylcholinesterase (Homo sapiens) (UniProt P22303). Put plainly: Acetylcholinesterase (AChE) small molecule antagonists: colormetric cell-based qHTS assay (AID 1347395; calls by dose curve; further: nearly all actives have a fitted effect of over 30% in size; further: potency means the concentration at half of the fitted maximal effect). Put shortly:
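Neuroblastoma line SH-SY5Y supplied the enzyme; cells were preincubated with compound for 30 min at 37 C and 5% CO2. Acetylthiocholine with DTNB was then added for 90 min at 37 C, and thiocholine was measured by colour.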

Experiment [8] shares this target. The experiment can be described thus: Acetylcholinesterase (AChE) small molecule antagonists: enzyme-based qHTS assay (AID 1347397; calls by dose curve; further: nearly all actives have a fitted effect of over 55% in size; further: potency means the concentration at half of the fitted maximal effect). The note with it: Potency: AChE enzyme activity inhibition. Put shortly:
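First, recombinant human AChE (50 mU/mL as dispensed) received test compound or DMSO. Second, plates stood 30 min at room temperature. Third, DTNB and acetylthiocholine were added, followed by 10 min at room temperature and colorimetric detection.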

The target of experiment [9] is Nuclear receptor subfamily 1 group I member 2 (Homo sapiens) (UniProt O75469). The experiment can be described thus: CYP3A4 induction through human pregnane X receptor (PXR) by small molecules, qHTS assay (AID 1346984). Further: nearly all actives have a fitted effect of over 40% in size. Put shortly:
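HepG2-derived DPX-2 line carrying PXR plus a CYP3A4-promoter luciferase reporter; cells plated 5 hr, compound-exposed 24 hr at 37C. CYP3A4 activity probed with 3uM (final) Luciferin-IPA for 3hr, then luciferase read after One-Glo.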

Experiment [10] shares this target. The experiment can be described thus: Human pregnane X receptor (PXR) activation by small molecules, qHTS assay (AID 1346985). Further: nearly all actives have a fitted effect of over 40% in size. Put shortly:
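DPX-2 cells (HepG2 co-transfected with a PXR response element and a CYP3A4-promoter luciferase construct) were seeded at 2,000 per well, rested 5 hr at 37C, then exposed to DMSO-dissolved compounds for 24 hr. Activation was read as luciferase luminescence.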

Several values for one entry are separate records, joined by “and”; a condition that tells them apart may be missing. Equal entries are not always repeated. Inconclusive results are not listed. Where a structure was tested more than once in an assay, its records may differ in their call. Activity calls are given as the source filed them. Unless noted, the call rests on the fitted dose curve; in most records, active means well fitted curve in the direction sought with a large enough effect in the repeat runs; inconclusive means weak or mixed curves; inactive means no such curve, though single readings can be large; an effect the other way counts as inactive or inconclusive.
On the % scale 0 is the no-effect control and ±100 the full control effect.

Nuclear receptor subfamily 1 group I member 2 (Homo sapiens), sequence (O75469 whole entry, looked up): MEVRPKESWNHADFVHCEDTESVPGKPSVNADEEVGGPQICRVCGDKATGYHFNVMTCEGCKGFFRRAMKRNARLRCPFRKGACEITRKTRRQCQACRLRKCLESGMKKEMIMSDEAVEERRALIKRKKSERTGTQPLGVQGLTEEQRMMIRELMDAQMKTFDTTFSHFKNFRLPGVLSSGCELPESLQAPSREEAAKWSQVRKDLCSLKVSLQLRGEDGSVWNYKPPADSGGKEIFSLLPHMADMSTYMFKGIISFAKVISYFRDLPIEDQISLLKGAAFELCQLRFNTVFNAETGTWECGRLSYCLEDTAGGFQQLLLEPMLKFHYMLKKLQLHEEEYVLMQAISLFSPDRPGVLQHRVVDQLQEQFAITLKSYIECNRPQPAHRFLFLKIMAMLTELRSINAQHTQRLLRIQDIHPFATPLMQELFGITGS
Acetylcholinesterase (Homo sapiens), sequence (P22303 whole entry, looked up): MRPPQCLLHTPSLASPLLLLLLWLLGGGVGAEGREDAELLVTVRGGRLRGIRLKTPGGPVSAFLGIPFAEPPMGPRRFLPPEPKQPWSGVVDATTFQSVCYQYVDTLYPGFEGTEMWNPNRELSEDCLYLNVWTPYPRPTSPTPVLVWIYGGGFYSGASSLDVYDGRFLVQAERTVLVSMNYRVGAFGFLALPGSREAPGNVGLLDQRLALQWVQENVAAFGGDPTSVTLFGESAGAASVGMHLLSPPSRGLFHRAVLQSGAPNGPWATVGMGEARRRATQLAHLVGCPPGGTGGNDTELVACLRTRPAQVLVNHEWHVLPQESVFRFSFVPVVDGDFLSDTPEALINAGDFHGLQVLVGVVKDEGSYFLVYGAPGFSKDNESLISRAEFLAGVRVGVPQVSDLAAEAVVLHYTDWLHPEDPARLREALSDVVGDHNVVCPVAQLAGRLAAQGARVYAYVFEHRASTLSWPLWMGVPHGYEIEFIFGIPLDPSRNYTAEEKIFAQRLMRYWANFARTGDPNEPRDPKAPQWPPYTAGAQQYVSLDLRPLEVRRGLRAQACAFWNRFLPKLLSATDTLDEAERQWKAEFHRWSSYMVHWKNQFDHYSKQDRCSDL
Nuclear receptor subfamily 1 group I member 2 (Rattus norvegicus), sequence (Q9R1A7 whole entry, looked up): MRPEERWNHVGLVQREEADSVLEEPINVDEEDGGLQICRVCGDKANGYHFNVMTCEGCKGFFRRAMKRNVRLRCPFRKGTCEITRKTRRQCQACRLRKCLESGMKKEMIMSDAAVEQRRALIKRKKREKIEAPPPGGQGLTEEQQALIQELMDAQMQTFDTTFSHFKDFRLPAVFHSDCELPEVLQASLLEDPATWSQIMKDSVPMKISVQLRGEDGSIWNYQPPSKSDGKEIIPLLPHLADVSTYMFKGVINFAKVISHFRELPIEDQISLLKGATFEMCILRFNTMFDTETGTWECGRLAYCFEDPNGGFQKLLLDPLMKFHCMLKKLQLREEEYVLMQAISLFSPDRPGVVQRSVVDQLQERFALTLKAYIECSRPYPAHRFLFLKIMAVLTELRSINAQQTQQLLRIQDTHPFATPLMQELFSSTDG

As for `Oc1ccc(Cl)cc1`, the compound was classed as inactive in experiment [1] and in experiment [3]. In addition, the Potency entry in experiment [2] and in [4] was “inactive” in each case. Further, the max activation in [5] is 1.52% (inactive).
On to `ClCCOCCCl`, for which the compound was classed as inactive in experiment [1] and in [3]. The Potency entry in experiment [2], in experiment [4], in [6], in [7] and in [8] was “inactive” in each case.
Consider `CN(C)CCC#N`, for which the call in experiment [1] and in experiment [3] was inactive. Further, the Potency entry in [2], in [4], in experiment [6], in [7] and in experiment [8] was “inactive” throughout.
For `Sc1ccccc1`, the call in experiment [1] and in experiment [3] was inactive. In addition, the Potency entry in experiment [2], in [4], in [6], in experiment [7] and in experiment [8] was “inactive” in each case.
As for `Cc1cc(Cl)ccc1OC(C)C(=O)O` (centres undefined), the call in experiment [1] and in experiment [3] was inactive. Also, the Potency result in experiment [4], in experiment [6], in [7] and in experiment [8] was “inactive” throughout.
Consider `Cl/C=C/Cl`, for which the compound was called inactive in experiment [1] and in experiment [3]. Also, the Potency entry in experiment [2], in [4], in experiment [7] and in experiment [8] was “inactive” throughout. Also, the Potency result in experiment [6] was “inactive and 29.6 µM (active)”.
With `C/C=C/c1ccc2c(c1)OCO2`, the call in experiment [1] and in experiment [3] was inactive. The Potency entry in experiment [2], in [4], in experiment [6], in [7] and in experiment [8] was “inactive” throughout.
For the compound `CCCCC(CC)C(=O)Cl` (centres undefined), the result in [1] and in [3] was inactive. The Potency result in experiment [2], in experiment [4], in [6], in [7] and in experiment [8] was “inactive” each time.
Turning to `Cc1cccc(N)c1`, the Potency result in experiment [2], in experiment [4], in [7] and in experiment [8] was “inactive” throughout. Further, the result in experiment [3] was inactive. Further, the Potency in [6] is 54.6 µM (active) and inactive.
For the compound `Nc1ncc([N+](=O)[O-])s1`, the outcome in experiment [1] and in experiment [3] was inactive. Also, the Potency in experiment [2] is 30.9 µM (active) and inactive; in experiment [4] it was 54.9 µM (active) and inactive. Besides, the Potency result in [6], in experiment [7] and in experiment [8] was “inactive” in each case.
Consider `CN(C)C(=O)Nc1cccc(C(F)(F)F)c1`, for which the outcome in experiment [1] and in [3] was inactive. For the same compound, the Potency entry in experiment [2], in [4], in [6], in experiment [7] and in experiment [8] was “inactive” in each case.
As for `O=C(O)CCCc1ccc(N(CCCl)CCCl)cc1`, the result in experiment [1] and in experiment [3] was inactive. Besides, the Potency is 34.5 µM (active) and 21.7 µM (active) and 21.1 µM (active) in experiment [2]; 54.7 µM (active) and inactive in experiment [4]. The Potency result in experiment [6], in experiment [7] and in experiment [8] was “inactive” throughout.
In the case of `CNC(=O)O/N=C/C(C)(C)S(C)=O` (centres undefined), the call in [1] and in experiment [3] was inactive. Moreover, the Potency was 49.2 µM (active) and inactive in experiment [2]; 322 nM (active) and 354 nM (active) in experiment [7]; 572 nM (active) and 316 nM (active) in [8]. Further, the Potency entry in experiment [6] is “inactive”.
For the compound `FC(F)(F)c1ccc(Cl)cc1`, the compound was called inactive in experiment [1] and in [3]. The Potency entry in [2], in experiment [4], in [6], in experiment [7] and in [8] was “inactive” throughout.
In the case of `COS(=O)(=O)OC`, the compound was classed as inactive in experiment [1] and in experiment [3]. Also, the Potency entry in experiment [2], in experiment [4], in experiment [6], in [7] and in [8] was “inactive” each time.
On to `N#Cc1ccccn1`, for which the compound was called inactive in experiment [1] and in experiment [3]. Moreover, the Potency entry in experiment [2], in experiment [4], in experiment [6], in experiment [7] and in experiment [8] was “inactive” each time.
Regarding `C=CC(=O)OCCCCCC(C)C`, the result in experiment [1] and in [3] was inactive. The Potency result in [2], in experiment [4], in experiment [6], in experiment [7] and in experiment [8] was “inactive” throughout.
`CN1C(=O)CCS(=O)(=O)C1c1ccc(Cl)cc1` (centres undefined): the outcome in experiment [1] and in experiment [3] was inactive. In addition, the Potency result in [2], in experiment [4], in experiment [6], in experiment [7] and in [8] was “inactive” in each case.
Turning to `Cc1cccc(C)c1NC(=O)CN1CCCC1=O`, the result in [1] and in experiment [3] was inactive. The Potency entry in experiment [2], in experiment [4], in experiment [6], in experiment [7] and in experiment [8] was “inactive” in each case.
For the compound `CC(C)c1cccc(C(C)C)c1O`, the result in experiment [1] and in [3] was inactive. Besides, the Potency entry in [2], in experiment [4], in [7] and in experiment [8] was “inactive” throughout.
As for `CCOP(=S)(OCC)Oc1cc(C)nc(C(C)C)n1`, the call in experiment [1] and in experiment [3] was inactive. The Potency result in experiment [2], in [4], in experiment [9], in experiment [10] and in experiment [8] was “inactive” in each case. For the same compound, the max activation in [5] was 0.813% (inactive). Besides, in [7], the Potency was 31.9 µM (active) and 71 µM (active) and inactive.
On to `CCSC(=O)N1CCCCCC1`, for which the compound was classed as inactive in [1] and in experiment [3]. Besides, the Potency entry in experiment [2], in experiment [4], in experiment [6], in experiment [7] and in experiment [8] was “inactive” in each case.
Consider `CC[N+](=O)[O-]`, for which the outcome in experiment [1] and in [3] was inactive. For the same compound, the Potency entry in experiment [2], in experiment [4], in experiment [6], in experiment [7] and in experiment [8] was “inactive” in each case.
In the case of `CCOc1ccc(N)cc1`, the result in experiment [1] and in experiment [3] was inactive. The Potency entry in experiment [2], in experiment [4], in experiment [6], in experiment [7] and in experiment [8] was “inactive” throughout.
